Each structure is given as a SMILES string. Inconclusive results are not listed. Where a call stands in place of a potency, no number is given. Some structures have more than one record in an assay (separate samples or runs), and their calls can disagree. Calls of active or inactive are those of the source. The call rests on the fitted dose curve; in most records, active means well fitted inhibition curve with a large enough effect in the repeat runs; inconclusive means weak or mixed curves; inactive means no such curve, though single readings can be large or run the other way.
Potency means the concentration at half of the fitted maximal effect.

Cytochrome P450 1A2 (Homo sapiens), sequence (P05177 whole entry, looked up): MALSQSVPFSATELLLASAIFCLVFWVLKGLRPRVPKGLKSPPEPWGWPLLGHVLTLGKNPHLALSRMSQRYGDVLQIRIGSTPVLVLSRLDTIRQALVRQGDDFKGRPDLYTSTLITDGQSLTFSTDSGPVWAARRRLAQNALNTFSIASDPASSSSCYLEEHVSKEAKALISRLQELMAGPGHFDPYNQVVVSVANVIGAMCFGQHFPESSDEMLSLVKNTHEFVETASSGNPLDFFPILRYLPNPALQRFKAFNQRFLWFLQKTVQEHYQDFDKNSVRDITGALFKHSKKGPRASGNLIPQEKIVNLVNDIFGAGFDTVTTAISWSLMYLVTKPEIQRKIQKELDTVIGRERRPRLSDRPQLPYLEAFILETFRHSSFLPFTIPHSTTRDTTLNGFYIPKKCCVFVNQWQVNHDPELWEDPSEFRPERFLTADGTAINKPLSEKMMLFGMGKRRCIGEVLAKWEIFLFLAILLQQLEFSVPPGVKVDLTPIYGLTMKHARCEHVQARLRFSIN

The experiment concerns the target Cytochrome P450 1A2 (Homo sapiens) (UniProt P05177). In words: Cytochrome P450 Family 1 Subfamily A Member 2 (CYP1A2) small molecule antagonists: luciferase reporter qHTS assay (AID 1671199). Further: nearly all actives have a fitted effect of over 50% in size. Conditions: P450-Glo CYP1A2 enzyme, luciferin luminescence, 1 h; series mostly up to 115 µM. The essentials: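 Signal from luciferin formed by CYP1A2 from a proluciferin substrate is read as luminescence, expressed in relative luminescence units. Compounds sit with enzyme 10 min, NADPH-driven reaction runs 1 h, all at room temperature.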
On the technique in general: A reporter such as luciferase makes a cellular process visible.
Regarding `CCC1(c2cnc[nH]2)Cc2ccccc2C1`, the Potency is 8.12 µM (active).

Consider `CCCCCCCCC(C)=O`, for which the Potency entry was “inactive”.

For `CCCCCCC(C)OC(=O)COc1nc(F)c(Cl)c(N)c1Cl` (centres undefined), the Potency was 5.64 µM (active).

As to `O=C1C=CC(=O)N1c1ccccc1`, the Potency was 20 µM (active).

On to `CC(=O)OC1CCCCC1`, for which the Potency entry is “inactive”.

In the case of `O=Nc1ccc(NO)cc1`, the Potency entry is “inactive”.

As to `Nc1cc(Cl)c([N+](=O)[O-])cc1O`, the Potency was 19.9 µM (active).

For the compound `CC1=C(/C=C/C(C)=C/C=C/C(C)=C/C(=O)Nc2ccc(O)cc2)C(C)(C)CCC1`, the Potency was 72.8 µM (active) and inactive.

Regarding `CCCOc1sc(C(=O)N2CCC(c3cc(CN)ccc3F)CC2)c(C)c1Br`, the Potency was 73 µM (active).

`N#CSCSc1nc2ccccc2s1`: the Potency is 5.64 µM (active).

Regarding `CO[Si](CCC1CCC2OC2C1)(OC)OC` (centres undefined), the Potency result is “inactive”.

`CC(=O)Oc1ccc(C2(c3ccc(OC(C)=O)cc3)C(=O)Nc3ccccc32)cc1`: the Potency result is “inactive”.

With `CCCCCCCOC(=O)c1ccccc1C(=O)OCCCCCCC`, the Potency was 15.9 µM (active).

Regarding `COc1ccc2sc(C(=O)Nc3nnn[nH]3)c(OC(C)C)c2c1`, the Potency result is “inactive”.

For the compound `O=C(O)Cc1ccc(OCCNC[C@H](O)c2ccccc2)cc1`, the Potency entry is “inactive”.

Turning to `C=C(c1ccc(C(=O)O)cc1)c1cc2c(cc1C)C(C)(C)CCC2(C)C`, the Potency entry is “inactive”.

On to `COc1cccc(CCc2ccccc2OCC(CN(C)C)OC(=O)CCC(=O)O)c1` (centres undefined), for which the Potency was 30.9 µM (active).

Consider `CN(C)CCN1CCOCC1`, for which the Potency entry is “inactive”.

On to `CCOC(/C=C(\C)CCC=C(C)C)OCC`, for which the Potency result was “inactive”.

Regarding `CCC1CCCCC1`, the Potency entry is “inactive”.

Turning to `C=CC(C)(CCC=C(C)C)OC(=O)/C=C/c1ccccc1` (centres undefined), the Potency is 31.7 µM (active).

On to `CCCCCCCC(=O)OCC`, for which the Potency result is “inactive”.

As to `CC(C)c1cccc(C(C)C)c1N1C(=O)c2ccc(O)cc2C1=O`, the Potency entry is “inactive”.

On to `S=P(N1CC1)(N1CC1)N1CC1`, for which the Potency was 57.7 µM (active).

Regarding `C/C=C/c1ccc(OC)c(OC)c1`, the Potency is 25.2 µM (active).

In the case of `CCCCOCC`, the Potency entry was “inactive”.

As to `CCCCNc1c(C(=O)OCC)c(C)nc2c1cnn2CC`, the Potency is 2.75 µM (active).

On to `COC(=O)NCCC[Si](OC)(OC)OC`, for which the Potency result was “inactive”.

With `CC(=O)C=O`, the Potency result is “inactive”.

With `CCN(CC)CCSC(=O)C(c1ccccc1)c1ccccc1`, the Potency is 15.5 µM (active).

For `Cc1oc(-c2ccccc2)nc1CCOc1ccc(C[C@H](Nc2ccccc2C(=O)c2ccccc2)C(=O)O)cc1`, the Potency result was “inactive”.

For the compound `Oc1ccc(-c2ccc(O)cc2)cc1`, the Potency is 28.4 µM (active).

Regarding `CC(CN(C)C)CN1c2ccccc2CCc2ccccc21` (centres undefined), the Potency entry was “inactive”.

On to `CCN(CC)CCOc1ccc(C(O)(Cc2ccc(Cl)cc2)c2ccc(C)cc2)cc1` (centres undefined), for which the Potency result is “inactive”.

In the case of `CCC(C)C(=O)OC` (centres undefined), the Potency entry is “inactive”.

With `CCC(C)c1ccccc1` (centres undefined), the Potency entry was “inactive”.

With `CCOC(OCC)C(=O)c1ccccc1`, the Potency was 31.7 µM (active).

With `Clc1ccc(C(Cn2ccnc2)OCc2ccsc2Cl)c(Cl)c1` (centres undefined), the Potency was 4.56 µM (active).

Consider `CCCCCCCCCC(=O)N(C)C`, for which the Potency is 36.1 µM (active).
